Test results taken from PubChem BioAssay AID624330 (Southern Research Specialized Biocontainment Screening …, 2012).
Screen size: about 340,000 compounds; about 2,100 (0.62%) were called active.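 Rule for the calls: active = first-screen hits whose inhibition reached a set limit at any dose in the follow-up dose series; inconclusive = inhibition above the set first-screen limit but never retested; inactive = the rest.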 A selection follows. Entries with a potency or affinity are not part of this list.

The compounds below were run against Rac GTPase-activating protein 1 (Homo sapiens) (UniProt Q9H0H5) (assay: MgcRacGAP GTPase-activating activity inhibitors, confirmation, biochemical, ADP Hunter fluorescence, primary and confirmatory (AID 624330;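 note: fluorescence reports GDP produced by GAP-driven GTP hydrolysis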)). Conditions: MgcRacGAP-stimulated Rac1 GTP hydrolysis, at 30 µM, hits give high values, GST-tagged Rac1 F28L mutant substrate.
Sequence of Rac GTPase-activating protein 1 (Homo sapiens) (Q9H0H5 whole entry, looked up): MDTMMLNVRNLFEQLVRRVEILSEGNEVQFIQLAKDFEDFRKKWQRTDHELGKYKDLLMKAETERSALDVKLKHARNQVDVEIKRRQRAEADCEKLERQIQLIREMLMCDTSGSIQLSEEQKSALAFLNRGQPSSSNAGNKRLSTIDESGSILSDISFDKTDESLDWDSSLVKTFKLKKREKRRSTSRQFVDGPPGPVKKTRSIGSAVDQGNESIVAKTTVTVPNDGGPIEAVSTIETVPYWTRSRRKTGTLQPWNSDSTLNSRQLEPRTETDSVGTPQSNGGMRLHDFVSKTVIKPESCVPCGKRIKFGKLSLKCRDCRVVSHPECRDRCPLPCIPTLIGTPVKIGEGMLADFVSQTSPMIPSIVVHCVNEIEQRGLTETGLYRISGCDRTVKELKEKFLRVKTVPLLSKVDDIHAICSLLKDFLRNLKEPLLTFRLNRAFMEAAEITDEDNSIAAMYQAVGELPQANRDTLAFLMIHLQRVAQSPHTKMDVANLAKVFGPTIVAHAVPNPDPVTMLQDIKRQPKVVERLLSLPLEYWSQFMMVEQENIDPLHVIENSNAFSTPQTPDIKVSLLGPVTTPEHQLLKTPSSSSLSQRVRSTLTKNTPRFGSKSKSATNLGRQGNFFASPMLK

inhibition, inactive:
CC(C)N(Cc1nccn1C)C(=O)c1ccc2oc(CCCc3ccccc3)nc2c1 -4.5%
COc1ccc(NC(=O)Nc2ccc(OC)cc2)cc1 4.31%
COc1ccc(NC(=O)c2cc(-c3ccccc3)oc2C)cc1 8.42%
COc1cc(C(=O)Nc2ccc(N(C)C)cc2)c([N+](=O)[O-])cc1OC 19.1%
COc1cc(OC)c(C(=O)Nc2ccncc2)cc1OC 6.31%
COc1ccc(NC(=S)c2ccc(N(C)C)cc2)cc1 6.87%
Cc1oc(-c2ccccc2)cc1C(=O)Nc1ccccc1 19.3%
CCOc1ccccc1C(=O)NCC(=O)NCC(C)(C)N1CCOCC1 3.54%
O=C(C1COc2ccccc2O1)N1CCN(c2nc3c(F)cc(F)cc3s2)CC1 (stereo not drawn) 1.62%
CCOC(=O)C1CCCN(S(=O)(=O)c2c(C)c(C)cc(C)c2C)C1 (stereo not drawn) 3.51%
COC(=O)C1=C(C(=O)c2ccccc2)C(c2cccs2)n2nnnc2N1 (stereo not drawn) 12.1%
CCN(c1ccccc1)S(=O)(=O)c1cccc(C(=O)Nc2cccc(C)n2)c1 16.5%
CCC1CCCCN1C(=O)CSc1nc(N)cc(=O)[nH]1 (stereo not drawn) 9.52%
COc1ccc(C(O)CNc2ccc(C)cc2)cc1 (stereo not drawn) 12.6%
COc1ccc(Cl)cc1NCCC(O)c1ccc(F)cc1 (stereo not drawn) 10.5%
Cc1cccc(NC(=O)c2ccc(COc3ccccc3)o2)n1 -1.27%
CC(C)(CC(=O)OCC(=O)Nc1ccccc1F)CC1=NS(=O)(=O)c2ccccc2N1 8.87%
CCOC(=O)C1(CC2CCCCO2)CCN(C(=O)Nc2ccc(C)c(C)c2)CC1 (stereo not drawn) 8.55%
O=C(NCc1ccccc1)C1=C[C@H](c2csc3ccccc23)C[C@H](OCCCCO)O1 5.83%
COc1cccc(/C=N/NC(=O)c2nnn(-c3nonc3N)c2C(C)C)c1 2.84%
Cc1nonc1C(=O)N/N=C/c1ccccc1 7.47%
Cc1nonc1C(=O)N/N=C/c1ccc([N+](=O)[O-])o1 6.74%
COc1cc(/C=N/NC(=O)c2c(C)nnn2-c2nonc2N)ccc1O 21.5%
Cc1nonc1C(=O)N/N=C/c1ccncc1 4.44%
Cc1nonc1C(=O)N/N=C/c1cccc(O)c1 5.55%
COc1cc(/C=N/NC(=O)c2nnn(-c3nonc3N)c2C(C)C)ccc1OCc1ccccc1 12.2%
Cc1nnn(-c2nonc2N)c1C(=O)N/N=C/c1ccccc1O 5.56%
Cc1cc(NC(=O)COC(=O)c2cc([N+](=O)[O-])ccc2N2CCOCC2)ccc1Br -0.1%
O=C(COc1ccccc1F)NC12CC3CC(CC(C3)C1)C2 9.07%
CCN(CC(=O)Nc1c(F)cccc1F)C(=O)c1ccc(=O)n(C)n1 7.24%
CN(C)CCNC(=O)C(=O)NCC1OCCCN1S(=O)(=O)c1cccs1 (stereo not drawn) 5.17%
CCN(CC)CCN(CC(=O)Nc1c(C)cc(C)cc1C)C(=O)c1ccccc1 14.8%
CCN(CC)C(=O)CSc1nc2ncc(Br)cc2[nH]1 1.23%
CCCCN(C)C(=O)c1ccc2c(c1)N(CC)C(=O)c1ccccc1S2=O (stereo not drawn) 7.28%
O=C(N/N=C/c1ccc(O)cc1O)C(=O)N/N=C/c1ccc(O)cc1O 16.7%
Cc1nonc1C(=O)N/N=C/c1cc2c(cc1Br)OCO2 -12.5%
COc1ccc(/C=N/NC(=O)c2nonc2C)cc1 17.8%
COc1ccc(/C=N/NC(=O)c2nonc2N)cc1OC 11.7%
COc1ccnc(N=CNOCc2ccc(Cl)cc2)c1C#N 13.5%
COc1ccc(NS(=O)(=O)c2c(C)[nH]c(=O)[nH]c2=O)cc1OC 8.91%
Cc1cccc(N(C)S(=O)(=O)c2ccc3[nH]cc(C(=O)N4CCOCC4)c(=O)c3c2)c1 -3.07%
CCOC(=O)Cc1nnc(NCc2ccccc2)c2ccccc12 6.91%
Cc1cccc(N(CC(=O)NCC2CCCO2)C(=O)CCC(=O)Nc2cc(C)on2)c1 (stereo not drawn) 4.72%
COc1cccc(CNc2ccc3c(c2)nc(C)n3C)c1OC 30.5%
CC(C)(C)n1cnc2cc(NCc3ccccc3O)ccc21 13.7%
Cn1cnc2cc(NCc3ccccc3Cl)ccc21 26.5%
COc1cccc(CNc2ccc3c(c2)ncn3C(C)C)c1OC 24.5%
Cc1noc(C)c1NC(=O)Nc1cccc2c1O[C@@H](CN(C)Cc1ccc3c(c1)OCO3)[C@@H](C)CN([C@H](C)CO)C2=O 4.09%
CCN1CCCC1CNC(=O)c1ccc(Sc2ccccc2Cl)c([N+](=O)[O-])c1 (stereo not drawn) 4.96%
Cc1ccc2c(CN3CCOCC3)cc(=O)oc2c1C 3.73%
Cc1c(O)ccc2c(CN3CCOCC3)cc(=O)oc12 17.9%
Cc1cc(=O)oc2c(CN3CCCC3)c(O)ccc12 6.69%
Cc1cc(=O)oc2c(CN3CCCCC3)c(O)ccc12 2.34%
CC1CCN(CC(O)COc2cccc(F)c2)CC1 (stereo not drawn) 2.16%
NC(=O)c1ccc(NC(=O)CN2CCN(C(=O)c3ccco3)CC2)cc1 13.6%
CSc1cccc(CN2CCCC(CNC(=O)c3ccco3)C2)c1 (stereo not drawn) 8.31%
Cc1c(NC(=O)Nc2ccc(Cl)c(Cl)c2)sc(=S)n1C -8.84%
N#C/C(=C\c1cccc(O)c1)C(=O)N1CCCCC1 11.3%
N#C/C(=C/c1cc(Cl)c(O)c(Cl)c1)C(=O)N1CCCCC1 10.9%
O=C(O)c1ccc(/C=C2\CCCc3c2nc2ccccc2c3C(=O)O)cc1 3.69%
O=C(O)c1c2c(nc3ccccc13)/C(=C/c1ccc(OC(F)F)cc1)CCC2 9.02%
CN(C)C(=O)CCc1ccc2c3c([nH]c2c1)[C@]1(C)[C@@H](C(=O)N2CCOCC2)C[C@H](CC(=O)NCc2cccc(C(F)(F)F)c2)C(=O)N1CC3 -2.92%
C/C(=N/NC(=O)c1cccc(Br)c1)C1CC2CCC1C2 (stereo not drawn) -6.86%
Cc1ccc(/C=C(/C#N)c2nc(CCN3C(=O)c4ccccc4C3=O)cs2)cc1 9.96%
CC(C(=O)NC1CCCC1)N1CCN(Cc2ccccc2)CC1 (stereo not drawn) 9.35%
CN1CCC(NC(=O)NC2CCCCC2)CC1 4.99%
CN1CCN(C(=O)NC2CCCCC2)CC1 13%
COc1ccc(N2CCN(C(C)C(=O)N3CCc4ccccc43)CC2)cc1 (stereo not drawn) 19.8%
CC(C(=O)NC(=O)NC1CCCCC1)N1CCN(c2ccccn2)CC1 (stereo not drawn) 4.4%
CC(C(=O)NC(=O)NC1CCCCC1)N1CCN(C(c2ccccc2)c2ccccc2)CC1 (stereo not drawn) 4.85%
CCN1CCN(C(C(=O)NC2CCCCC2)c2ccc(Cl)cc2)CC1 (stereo not drawn) 2.93%
COc1ccc(N2CCN(C(C)C(=O)N3CC(C)OC(C)C3)CC2)cc1 (stereo not drawn) 26.9%
C=CCN1C(=O)CS/C1=N\S(=O)(=O)c1ccc(Cl)cc1 -1.54%
CCOC(=O)c1c(C)n(C)c2ccc(OC)c([N+](=O)[O-])c12 8.57%
CCCOc1c(Br)cc(C(=O)NCC)cc1OC 13%
CSCCC(NS(=O)(=O)c1ccc2c(c1)oc(=O)n2C)C(=O)NCc1ccc(C)cc1 (stereo not drawn) 9.41%
CCCNC(=O)c1ccc(OC)cc1OC -1.98%
Cc1cccc(N=C2CCCC2C(=O)Nc2cccc(C)c2C)c1C (stereo not drawn) 5.77%
NC(=O)c1ccsc1NC(=O)COC(=O)c1cc(Cl)ccc1O 0.77%
CC(=O)NC(C(=O)c1ccccc1)N1CCCCC1 (stereo not drawn) 13.8%
Cc1ccc(/C=C2/NC(=O)[C@H](C)NC2=O)cc1 6.59%
CCN1C(=NCCOC)N[C@@H](CCc2ccccc2)[C@H](C(=O)OC)[C@H]1C 12.5%
C=C(C)CSc1nc2sc3c(c2c(=O)n1-c1ccccc1)CCN(C)C3 11.6%
COc1cccc(N2CCN(C(=O)NC3CCCCC3)CC2)c1 2.77%
O=C(NC1CCCCC1)N1CCN(c2ccc(Cl)cc2)CC1 6.94%
O=C(c1ccccc1Cc1ccccc1)N1CCN(S(=O)(=O)c2ccccc2Br)CC1 3.3%
COc1ccc(S(=O)(=O)N2CCN(C(=O)CCSc3ccccc3)CC2)cc1 7.76%
O=C(CNC(=O)c1ccccc1Br)N/N=C/c1ccco1 5.21%
O=C(c1ccc(S(=O)(=O)NCC2CCCO2)cc1)N1CCN(c2ccccc2F)CC1 (stereo not drawn) 5.89%
COc1ccc(N2CCN(C(=O)c3ccc(CS(=O)Cc4ccc(Cl)cc4)o3)CC2)cc1 (stereo not drawn) 14%
COc1ccc(S(=O)(=O)Cc2ccc(C(=O)N3CCN(c4ccc(Cl)cc4)CC3)o2)cc1 4.84%
C=CCN(Cc1ccc(Cl)s1)C(=O)c1cc(S(=O)(=O)N2CCOCC2)ccc1F 1.3%
COc1ccc(NC(=O)/C(=C\c2cc(OC)c(OC)cc2[N+](=O)[O-])NC(=O)c2ccccc2)cc1 9.89%
COc1cc(/C=C(/NC(=O)c2ccccc2)C(=O)Nc2ccccc2)c([N+](=O)[O-])cc1OC 4.35%
C=CCn1c(COc2ccccc2)nnc1SCC(=O)N/N=C/c1ccc(C)cc1 1.44%
C=CCn1c(CNc2ccc(C)cc2)nnc1SCC(=O)N/N=C/c1ccc(O)cc1 30.4%
C=CCn1c(COc2ccccc2)nnc1SCC(=O)N/N=C/c1cc(Cl)ccc1O 11%
C=CCn1c(CNc2ccccc2)nnc1SCC(=O)N/N=C/c1ccccc1O 3.95%
